Assay outcomes deposited in PubChem by The Scripps Research Institute Molecular Screening Center.
Compounds with a hit are over-represented: about 3.4% of the library has one in this group of screens.
FBW7 activator: FBW7 E3 ligase activators, primary screen, biochemical, AlphaScreen, human | AlphaScreen FBW7–phospho-cyclin E peptide binding, activator screen | normalized activity (activation), % at 26.1 µM | 0.13% of 650,000 active | AID 1259310, 2017; in the data active = normalized activity above about 1.9%;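 note: purified mutant Fbw7 with reduced substrate affinity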
GPR151 ag: activators of human GPR151, primary screen, cell-based, PathHunter beta-arrestin, luminescence; PathHunter beta-arrestin GPR151 cells; activation, % at 11.2 µM; 1% of 650,000 active; AID 1508602, 2020; in the data active = activation above about 4.9%;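 note: 0% = median of compound wells and 100% = cells with positive control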
Target sequence (Q8TDV0 whole entry, looked up): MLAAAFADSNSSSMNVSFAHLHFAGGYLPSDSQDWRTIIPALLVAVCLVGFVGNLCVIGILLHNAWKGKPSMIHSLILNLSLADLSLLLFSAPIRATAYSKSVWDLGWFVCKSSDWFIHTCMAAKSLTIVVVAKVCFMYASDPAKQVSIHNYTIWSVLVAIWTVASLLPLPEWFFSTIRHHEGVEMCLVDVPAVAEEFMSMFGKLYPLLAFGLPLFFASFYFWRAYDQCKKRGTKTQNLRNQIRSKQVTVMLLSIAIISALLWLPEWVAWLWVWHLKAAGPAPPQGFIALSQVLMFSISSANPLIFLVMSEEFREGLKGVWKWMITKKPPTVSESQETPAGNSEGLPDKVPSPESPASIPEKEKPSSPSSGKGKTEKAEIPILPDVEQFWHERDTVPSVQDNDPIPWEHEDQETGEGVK
MITF inh: MITF inhibitors, primary screen, biochemical, AlphaScreen, human. Microphthalmia-associated transcription factor (Homo sapiens), O75030. AlphaScreen MITF homodimerization, bead proximity signal. inhibition, % at 2.6 µM. 0.91% of 650,000 active. AID 1259374, 2018; in the data active = inhibition above about 50%;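 note: 0% = vehicle wells with protein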
TEAD-YAP inh: TEAD-YAP interaction inhibition, primary screen, TEAD-YAP interaction inhibitor project, luminescence, HEK-TIYL cells; TEAD-Gal4/YAP UAS-luciferase luminescence; inhibition, % at 9.12 µM; 1.4% of 640,000 active; AID 1259422, 2018; in the data active = inhibition above about 32%;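 note: 0% = median of test compound wells and 100% = reference inhibitor wells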
* = called active by the depositor; . = no result shown.

SMILES	FBW7 activator	GPR151 ag	MITF inh	TEAD-YAP inh
Cc1ccccc1Nc1cc(N2CCOCC2)c2noc3c2c1C(=O)c1ccccc1-3	0	-1	55*	5
COc1ccc2c(c1)CC/C(=C\c1cccn1C)C2=O	0	-7	15	46*
c1ccc(COc2ccc(CN3CCOCC3)cc2)cc1	0	-4	-14	71*
Cc1nc2sccn2c(=O)c1S(=O)(=O)N1CC(=O)N(CCc2ccccc2)C(=O)C1	0	2	6	3
COc1ccc(CCNC(=O)c2cccc(Nc3ccncc3)n2)cc1	0	4	-2	2
OC[C@@H]1CCCN1c1ccnc2c(-c3ccc(O)cc3)cnn12	-1	-1	-11	95*
CCOC(=O)c1csc2c1CCC(Br)(Br)C2=O	0	0	17	5
COc1ccc(C(=O)/C=C/Nc2cc(C)ccn2)cc1	0	-7	1	36*
O=[N+]([O-])c1ccc2c(c1)=N/C(=C/c1c(O)[nH]c3ccccc13)N=2	0	1	8	3
Cc1ncc([N+](=O)[O-])n1S(=O)(=O)c1cccc2ccccc12	2.3*	0	0	5
CN1CCCN(Cc2ccc(C(F)(F)F)cc2)CC1	0	1	49	0
COc1cc(Nc2nc(Nc3ccc(N4CCOCC4)cc3)c3[nH]cnc3n2)cc(OC)c1OC	0	-4	13	64*
CC(=O)Nc1ccc(CN2CCc3c([nH]c4ccccc34)C2c2ccccn2)s1 (centres undefined)	0	1	3	34*
O=C(COc1ccc(Cl)cc1)NC(=O)NCc1ccco1	0	-1	-17	8
CCOCCCNCC(O)COc1c(Cl)cccc1Cl (centres undefined)	0	-1	30	52*
Oc1cccc2ccc(/C=C/c3ccc(Cl)cc3)nc12	0	-2	5	46*
COc1ccc(CN2C[C@@H]3C[C@@H](c4cc5ccccc5o4)N4CCC[C@@]34C2=O)cc1	0	0	-7	77*
CCN1C(C(=O)c2ccccc2)=C(NC(=O)c2ccc(Cl)cc2)c2ccccc2S1(=O)=O	0	-1	0	8
NC(=O)c1ccccc1Nc1cc(NC(=O)Cc2ccc(CN3CCOCC3)cc2)ncc1Cl	0	0	4	99*
CCCCc1ccc(C(=O)Nc2cc3ccccc3oc2=O)cc1	0	1	-1	55*
CN(C)c1cccc(Nc2nc(Nc3ccc(N4CCOCC4)cc3)c3ncn(-c4ccsc4)c3n2)c1	0	0	5	9
COc1ccc(-n2ncc3c(N(C)C4CCCCC4)ncnc32)cc1	0	2	-3	93*
COc1cc(C(=O)/C=C/Nc2cccc(O)c2)cc(OC)c1OC	0	0	13	38*
O=C(NCc1ccccc1)c1ccc2nc(Nc3ccc(-n4ccnc4)cc3)sc2c1	0	3	9	36*
CN(CCC#N)C(=O)COC(=O)CCN1C(=O)c2cccc([N+](=O)[O-])c2C1=O	0	0	-3	-6
SMILES	FBW7 activator	GPR151 ag	MITF inh	TEAD-YAP inh
CCc1nc2ccc(C(=O)NCCOC)cc2nc1CC	0	1	1	-4
Cc1ccc(NC(=O)CN2C(=O)C3(OCCCO3)c3ccccc32)cc1Cl	1	-1	7	11
CCC(C)(C)n1nnnc1CN1CCC(c2nc3ccc(Cl)cc3[nH]2)CC1	0	1	20	35*
COc1ccc2nc(NC(=O)c3sc4nc(C)ccc4c3N)sc2c1	0	-1	-2	39*
NC(=O)c1ccc(N=Cc2cc(Br)ccc2O)cc1	0	2	-5	-3
CCCCC[C@@H](O)CC[C@H]1[C@H](O)CC(=O)[C@@H]1CCCCCCC(=O)O	.	2	22	.
COc1ccc(C(=O)/C=C/Nc2ccc(F)cc2F)cc1	1	-1	17	-33
Cc1ccc2oc(=O)c3cnn(CC(=O)Nc4nc5ccccc5s4)c3c2c1	0	0	9	6
O=C(COc1cc(Cl)c(Cl)cc1Cl)Nc1nccs1	0	-1	4	59*
O=C(Nc1ccc(F)cc1)c1c(O)c2cccc3c2n(c1=O)CCC3	0	1	-3	-12
Cc1ccc([N+](=O)[O-])cc1N1C(=O)C2C(C1=O)C1C=CC2C12CC2 (centres undefined)	0	2	0	0
Cc1cccc2cc(CN(CCO)C(=O)Nc3ccc(F)cc3)c(=O)[nH]c12	2.3*	0	9	13
CCOc1ccccc1N1CCN(C(=O)c2cc(-c3ccccc3)nc3ccccc23)CC1	0	1	-6	45*
COc1cccc(NC(=O)c2cnc(SCC(=O)N3CCN(c4ccccc4)CC3)n(C)c2=O)c1	0	-2	-7	36*
Cc1nccn1-c1cc(NCCNC(=O)Nc2ccc(F)c(Cl)c2)ncn1	0	0	3	78*
O=C(N/N=C/c1ccc(O)cc1O)c1ccc(Br)cc1	0	-1	37	42*
Cc1ccc2nc(-c3ccccc3Cl)cn2c1	0	-7	-6	93*
Cc1nc2cc(N3CCN(C)CC3)c(NC(=O)C3CC3)cc2c(=O)n1Cc1ccccc1	0	0	3	34*
c1ccc(OCCSc2nnc3sc4ccccc4n23)cc1	0	-5	-9	71*
Cc1ccc(C)c(NC(=O)C23CCC(C)(C(=O)C2=O)C3(C)C)c1 (centres undefined)	0	3	1	-3
CCc1ccc(NC(=O)CSC2=C(C#N)C(c3ccc(C)o3)C3=C(CCCC3=O)N2)cc1 (centres undefined)	1	0	2	20
CCOC(=O)C1=C(C)N(C)C(=O)NC1c1ccccc1Cl (centres undefined)	0	-2	2	-2
Cc1ccc(C2=CC(c3ccc(C)cc3)n3c(nc4ccccc43)N2)cc1 (centres undefined)	0	1	1	-43
C=CCNc1c2c(nc3nc4ccccc4n13)CCC2	0	2	4	5
Cc1ccc(CN(Cc2ccco2)C(=S)NCC(=O)NCc2ccc3c(c2)OCO3)cc1	0	1	6	7
Fc1cc(-c2ccnc(Nc3ccc(-n4cnc(N5CCOCC5)n4)cc3)n2)cc(N2CCOCC2)c1	0	-1	-14	57*
C=CCn1ncc(=O)n(CC=C)c1=O	0	1	3	8
